# Data reported in PubChem BioAssay.
# System: XIP peptide (Xip251-270)
# Assay: small-molecule binders of XIP peptide, primary screen, biochemical, small-molecule microarray, fluorescence 635/667 nm, 0.5 µg/mL protein (AID 1183)
# Details: small-molecule microarray binding, fluorescence 635 nm; higher = more signal
row,SMILES,composite z-score
1,CC(=O)OC[C@H]1O[C@H](CCON=C(C)C)C=C[C@@H]1OC(C)=O,0.0795
2,CC(C)=CCCC(C)=CCON=C1C[C@@H](O)[C@@H](O)[C@@H]2[C@@H]3C(=O)N(Cc4ccc5c(c4)OCO5)C(=O)[C@@H]3CC[C@@H]12,0.245
3,CCOC(=O)[C@H](Cc1ccccc1)NC(=O)CCC1CC(OC(=O)NCCc2ccc(F)cc2)CC2(CCCC(COC(=O)NCCOc3ccccc3)O2)O1 (stereo partly specified),0.401
4,COc1ccc(O[C@H]2C=C[C@@H](c3ccccc3)O[C@@H]2CO)cc1,0.546
5,CO[C@H]1COC(=O)CC=C[C@@H](C)COC(=O)[C@H]2CCCN2C(=O)CC=C[C@H]1C,0.286
6,CC(C)=NO[C@@H](C)c1cn([C@H](CO)Cc2ccccc2)nn1,0.241
7,COC(=O)[C@H](C)NC(=O)CCC1CC(OC(=O)NCCc2ccc(F)cc2)CC2(CCCC(COC(=O)NCC3CCCCC3)O2)O1 (stereo partly specified),0.526
8,CC(C)C(=O)N[C@H]1CCCN1C(=O)C=Cc1ccccc1,-0.168
9,COC(OC)[C@@H](C)[C@H](OC)[C@@H](C)[C@H](OC)c1ccccc1,-0.0245
10,CC(C)CON=C1C[C@@H](O)[C@@H](O)[C@@H]2[C@@H]3C(=O)N(c4ccc(F)cc4F)C(=O)[C@@H]3CC[C@@H]12,0.218
11,CON=C(C)CCN1CCCCc2nc(C)c(C)cc21,0.49
12,COC(=O)[C@H](C)NC(=O)CCC1CC(OC(=O)NCc2cccc3ccccc23)CC2(CCCC(COC(=O)NCCc3ccccc3OC)O2)O1 (stereo partly specified),0.384
13,OC[C@H]1O[C@H](C#Cc2ccccc2)C=C[C@@H]1O,-0.105
14,CCOC(=O)[C@H](CC(C)C)NC(=O)CCC1CC(OC(=O)NCc2ccc3c(c2)OCO3)CC2(CCCC(COC(=O)NCCc3ccccc3OC)O2)O1 (stereo partly specified),0.622
15,C[C@@H]1CC[C@H]2C(=O)O[C@@H](CN=[N+]=[N-])CN2[C@H]1c1ccc(Br)cc1,0.688
16,CO[C@@H]1COC(=O)CC=C[C@H](C)[C@H](OC)COC(=O)[C@@H]2CCCN2C(=O)CC=C[C@H]1C,0.607
17,COc1ccc(COC(=O)NN=C2C[C@@H](O)[C@@H](O)[C@@H]3[C@@H]4C(=O)N(C5CCCCC5)C(=O)[C@@H]4CC[C@@H]23)cc1,0.0499
18,CCN1C(=O)[C@H]2[C@H]3[C@H](O)[C@H](O)CC(=NO[C@@H]4O[C@H](CO)[C@@H](O)[C@H](O)[C@H]4O)[C@H]3CC[C@H]2C1=O,0.263
19,COC(=O)[C@@H]1CC[C@H](C)[C@@H](c2ccc(Br)cc2)N1C[C@@H](O)CN=[N+]=[N-],-0.03
20,COC(=O)[C@H](C)NC(=O)CC=C[C@@H](C)[C@@H]1C=C[C@H](O)[C@@H](CO)O1,0.0241
21,CC(C)=NOC[C@@H](O)[C@H]1O[C@@H]2OC(C)(C)O[C@@H]2[C@H]1O,-0.122
22,CCOC(=O)[C@H](CC(C)C)NC(=O)CCC1CC(OC(=O)NCc2ccc3c(c2)OCO3)CC2(CCCC(COC(=O)NCCOC)O2)O1 (stereo partly specified),0.0552
23,CCOC(=O)CCN1C(=O)[C@H]2[C@H]3[C@H](O)[C@H](O)CC(=NO[C@@H]4O[C@H](CO)[C@@H](O)[C@H](O)[C@H]4O)[C@H]3CC[C@H]2C1=O,0.405
24,C[C@@H]1CC[C@H]2C(=O)OC(Cc3ccccc3)CN2[C@H]1c1ccc(Br)cc1 (stereo partly specified),0.276
25,O=C1[C@H]2[C@H]3[C@H](O)[C@H](O)CC(=NO[C@@H]4O[C@H](CO)[C@@H](O)[C@H](O)[C@H]4O)[C@H]3CC[C@H]2C(=O)N1C[C@@H]1CCCO1,0.184

# System: not listed separately
# Assay: Plasmodium falciparum growth inhibition, primary screen, strain 3D7, DAPI fluorescence, 100 nL (AID 1184);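 further: parasites grown inside human red blood cells in medium with human serum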
# Details: P. falciparum 3D7 growth, 3 d, higher = more signal
row,SMILES,z-score
1,O=C1[C@H]2[C@H]3[C@H](O)[C@H](O)CC(=NOCc4ccccc4)[C@H]3CC[C@H]2C(=O)N1C1CCCCC1,-0.369
2,C[C@@H](c1ccccc1)N1C(=O)[C@H]2[C@H]3[C@H](O)[C@H](O)CC(=NNC(=O)OCc4ccccc4)[C@@H]3CC[C@H]2C1=O,0.556
3,C[C@H]1CC[C@@H](C(=O)O)N[C@@H]1c1ccc(C#Cc2ccccc2)cc1,-1.61
4,C[C@H]1CC[C@H]2C(=O)N[C@H](Cc3ccccc3)C(=O)N2[C@@H]1c1ccccc1,0.388
5,O=C(NN=C1C[C@@H](O)[C@@H](O)[C@@H]2[C@@H]3C(=O)N(Cc4ccc5c(c4)OCO5)C(=O)[C@@H]3CC[C@@H]12)OCc1ccccc1,-1.1
6,CCc1cc2c(nc1CC)CCN(CCC(C)=NOCC[C@@H]1C=C[C@H](OC(C)=O)[C@@H](COC(C)=O)O1)C2,-0.876
7,CCN1C(C)=C(C(=O)OC)[C@@H](c2ccccc2)N2C(=O)[C@](O)(C(=O)OC)CC(C(C)=O)=C12,0.752
8,CCN1C(=O)[C@H]2[C@H]3[C@H](O)[C@H](O)CC(=NOC[C@@H](O)[C@H]4O[C@@H]5OC(C)(C)O[C@@H]5[C@H]4O)[C@@H]3CC[C@H]2C1=O,0.663
9,CCOC(=O)[C@H](Cc1ccccc1)NC(=O)CCC1CC(OC(=O)NCc2ccc3c(c2)OCO3)CC2(CCCC(COC(=O)NCCOC)O2)O1 (stereo partly specified),-2.09
10,CC(CCN1CCCCc2nc(C)c(C)cc21)=NO[C@@H](C)c1cc(-c2c(C)cc(C)cc2C)no1,-0.143
11,CCCC[C@H]1CN2[C@@H](CC[C@@H](C)[C@@H]2c2ccc(Br)cc2)C(=O)O1,-0.278
12,CC(=O)OC[C@H]1O[C@H](CCON=C(C)C)C=C[C@@H]1OC(C)=O,1.48
13,CC(C)=CCCC(C)=CCON=C1C[C@@H](O)[C@@H](O)[C@@H]2[C@@H]3C(=O)N(Cc4ccc5c(c4)OCO5)C(=O)[C@@H]3CC[C@@H]12,-0.526
14,CCOC(=O)[C@H](Cc1ccccc1)NC(=O)CCC1CC(OC(=O)NCCc2ccc(F)cc2)CC2(CCCC(COC(=O)NCCOc3ccccc3)O2)O1 (stereo partly specified),-1.7
15,COc1ccc(O[C@H]2C=C[C@@H](c3ccccc3)O[C@@H]2CO)cc1,-0.672
16,CO[C@H]1COC(=O)CC=C[C@@H](C)COC(=O)[C@H]2CCCN2C(=O)CC=C[C@H]1C,0.655
17,CC(C)=NO[C@@H](C)c1cn([C@H](CO)Cc2ccccc2)nn1,0.412
18,COC(=O)[C@H](C)NC(=O)CCC1CC(OC(=O)NCCc2ccc(F)cc2)CC2(CCCC(COC(=O)NCC3CCCCC3)O2)O1 (stereo partly specified),-2.07

row,SMILES,z-score
1,CC(C)C(=O)N[C@H]1CCCN1C(=O)C=Cc1ccccc1,-0.64
2,COC(OC)[C@@H](C)[C@H](OC)[C@@H](C)[C@H](OC)c1ccccc1,0.129
3,CC(C)CON=C1C[C@@H](O)[C@@H](O)[C@@H]2[C@@H]3C(=O)N(c4ccc(F)cc4F)C(=O)[C@@H]3CC[C@@H]12,-1.66
4,CON=C(C)CCN1CCCCc2nc(C)c(C)cc21,1.06
5,COC(=O)[C@H](C)NC(=O)CCC1CC(OC(=O)NCc2cccc3ccccc23)CC2(CCCC(COC(=O)NCCc3ccccc3OC)O2)O1 (stereo partly specified),-1.47
6,OC[C@H]1O[C@H](C#Cc2ccccc2)C=C[C@@H]1O,0.223
7,CCOC(=O)[C@H](CC(C)C)NC(=O)CCC1CC(OC(=O)NCc2ccc3c(c2)OCO3)CC2(CCCC(COC(=O)NCCc3ccccc3OC)O2)O1 (stereo partly specified),-1.88
8,C[C@@H]1CC[C@H]2C(=O)O[C@@H](CN=[N+]=[N-])CN2[C@H]1c1ccc(Br)cc1,-1.72
9,CO[C@@H]1COC(=O)CC=C[C@H](C)[C@H](OC)COC(=O)[C@@H]2CCCN2C(=O)CC=C[C@H]1C,-1.52
10,COc1ccc(COC(=O)NN=C2C[C@@H](O)[C@@H](O)[C@@H]3[C@@H]4C(=O)N(C5CCCCC5)C(=O)[C@@H]4CC[C@@H]23)cc1,-1.07
11,CCN1C(=O)[C@H]2[C@H]3[C@H](O)[C@H](O)CC(=NO[C@@H]4O[C@H](CO)[C@@H](O)[C@H](O)[C@H]4O)[C@H]3CC[C@H]2C1=O,-0.0716
12,COC(=O)[C@@H]1CC[C@H](C)[C@@H](c2ccc(Br)cc2)N1C[C@@H](O)CN=[N+]=[N-],-0.877
13,COC(=O)[C@H](C)NC(=O)CC=C[C@@H](C)[C@@H]1C=C[C@H](O)[C@@H](CO)O1,-1.66
14,CC(C)=NOC[C@@H](O)[C@H]1O[C@@H]2OC(C)(C)O[C@@H]2[C@H]1O,0.292
15,CCOC(=O)[C@H](CC(C)C)NC(=O)CCC1CC(OC(=O)NCc2ccc3c(c2)OCO3)CC2(CCCC(COC(=O)NCCOC)O2)O1 (stereo partly specified),-1.99
16,CCOC(=O)CCN1C(=O)[C@H]2[C@H]3[C@H](O)[C@H](O)CC(=NO[C@@H]4O[C@H](CO)[C@@H](O)[C@H](O)[C@H]4O)[C@H]3CC[C@H]2C1=O,0.209
17,C[C@@H]1CC[C@H]2C(=O)OC(Cc3ccccc3)CN2[C@H]1c1ccc(Br)cc1 (stereo partly specified),0.695
18,O=C1[C@H]2[C@H]3[C@H](O)[C@H](O)CC(=NO[C@@H]4O[C@H](CO)[C@@H](O)[C@H](O)[C@H]4O)[C@H]3CC[C@H]2C(=O)N1C[C@@H]1CCCO1,0.656
